Hits are enriched below; roughly 0.9% of the tested compounds scored in any of these assays.
gsp antagonist: antagonizes gsp, the McCune-Albright syndrome mutation. gsp-mutant cells, cAMP HTRF, 30 min. Potency, µM (titrated, usually from 76.9 µM), for the others: at the highest dose activity change, negative = inhibition, hits mostly inhibitors. actives 0.4% (n = 340,000); calls by dose curve; cell line not stated here;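 also: intracellular cAMP measured with PDE inhibitor Ro 20-1724 present during compound exposure; potency is read from the fitted curve at half-maximal effect; % is scaled to controls: 0 for no effect and ±100 for the full control effect; nearly all actives have a fitted effect of over 65% in size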
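Measurement of cellular cAMP by homogeneous time-resolved fluorescence following a 30 min compound exposure at 37C. The PDE inhibitor […] was present throughout; the assay buffer was DPBS with 0.05% BSA and 0.005% Tween 20.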
RXFP1 antag: antagonists of human relaxin receptor RXFP1; Q9HBX9; HEK293-RXFP1, relaxin-stimulated cAMP HTRF, 30 min; active compounds read low; activity change, negative = inhibition, % at 57.5 µM; actives 0.59% (n = 350,000);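 active = activity change of -60% or lower, but not beyond a set lower limit; inconclusive = change between -60% and -40%, or beyond the set limit; inactive = change above -40%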; also: % is scaled to controls: 0 for no effect and ±100 for the full control effect
Target sequence (Q9HBX9 whole entry, looked up): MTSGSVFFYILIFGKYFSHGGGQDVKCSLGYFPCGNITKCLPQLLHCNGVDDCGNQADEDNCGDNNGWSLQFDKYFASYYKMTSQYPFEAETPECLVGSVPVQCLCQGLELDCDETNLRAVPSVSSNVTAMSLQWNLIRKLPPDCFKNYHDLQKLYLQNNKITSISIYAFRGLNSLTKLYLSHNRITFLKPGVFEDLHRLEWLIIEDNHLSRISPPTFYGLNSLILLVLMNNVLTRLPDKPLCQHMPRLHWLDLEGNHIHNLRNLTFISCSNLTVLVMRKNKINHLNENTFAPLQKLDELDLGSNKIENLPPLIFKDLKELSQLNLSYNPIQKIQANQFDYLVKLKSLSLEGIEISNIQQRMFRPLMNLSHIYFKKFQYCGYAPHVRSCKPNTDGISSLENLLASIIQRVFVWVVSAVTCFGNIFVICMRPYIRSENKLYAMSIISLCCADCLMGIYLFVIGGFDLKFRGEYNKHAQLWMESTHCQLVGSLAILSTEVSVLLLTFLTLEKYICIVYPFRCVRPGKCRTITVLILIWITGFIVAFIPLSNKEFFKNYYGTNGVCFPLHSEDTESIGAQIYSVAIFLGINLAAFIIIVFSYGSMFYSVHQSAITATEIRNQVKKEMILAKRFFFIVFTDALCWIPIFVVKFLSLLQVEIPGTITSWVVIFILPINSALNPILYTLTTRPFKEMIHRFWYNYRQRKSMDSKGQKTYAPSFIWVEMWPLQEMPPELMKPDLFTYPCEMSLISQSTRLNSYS
RXFP1 ag: RXFP1 (human) receptor agonism | HEK293T-RXFP1 cAMP TR-FRET, 30 min; response scale: percent of porcine relaxin response, buffer zero | AID 2676 | actives 0.3% (n = 370,000) | Q9HBX9 | Potency, µM (highest dose often 57.5 µM), inactives show at the highest dose activation, usual class: activators; active = well fitted activation curve with a large enough effect; inconclusive = small, poorly fitted or top-dose-only effect; also: potency is read from the fitted curve at half-maximal effect; % is scaled to controls: 0 for no effect and ±100 for the full control effect; nearly all actives have a fitted effect of over 60% in size
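Agonist response is measured as cAMP accumulation in an RXFP1-transfected HEK293T line under PDE4 inhibition. Values are scaled between buffer-only and 29 nM porcine relaxin, and EC50s come from standard Hill equation fits.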
gsp ag: activates gsp, the McCune-Albright syndrome mutation; actives 0.13% (n = 340,000); Potency, µM (top dose mostly 76.9 µM), for the others: top-dose activation (cAMP increase), usual class: activators; gsp mutant cells, cAMP HTRF, 30 min; active = well fitted activation curve with a large enough effect; inconclusive = small, poorly fitted or top-dose-only effect, or another doubt; inactive = no such curve, though single readings can be large or run the other way; cell line not stated here;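 also: phosphodiesterase inhibitor Ro 20-1724 added with compounds to block cAMP breakdown; potency is read from the fitted curve at half-maximal effect; nearly all actives have a fitted effect of over 60% in size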
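Cells stably selected in G418 were plated at 2000/well, grown 16-24 hr, then given compounds in DMSO with the PDE inhibitor […] (300 uM solution added) for 30 min at 37C; cAMP was read by HTRF.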
Active calls of the source: *; ! = not active in a repeat; [ ] = another dose, or the depositor's remark.

What do the screens show for `CCCCCCCCCCCCCCCC[N+](C)(C)Cc1ccccc1`?
RXFP1 antag: -31

Results for COC(=O)c1sc2nc(C)nc(SCC(=O)N3CCC(C(=O)O)CC3)c2c1C ?
gsp antagonist: 0%; RXFP1 antag: 5; RXFP1 ag: inconclusive; gsp ag: 16µM*

What do the screens show for `COc1ccc2[nH]c(S(=O)Cc3ncc(C)c(OC)c3C)nc2n1` (stereo unspecified)?
RXFP1 antag: -28

What do the screens show for `O=C(Nc1ccc(Cl)cn1)C1C(c2ccccc2)C1(Cl)Cl` (stereo unspecified)?
gsp antagonist: -5%; RXFP1 antag: -98*; RXFP1 ag: 1%; gsp ag: 0%[15.4 µM]

How did Cc1nc(C)c(CC(=O)N2CCc3c([nH]c4ccccc34)C2c2ccccn2)s1 (stereo unspecified) do in these assays?
gsp antagonist: -4%; RXFP1 antag: -75*; RXFP1 ag: 1%; gsp ag: 21%[15.4 µM]

How did CCCc1nn2c(=O)cc(COC(=O)c3ccc(NC(=O)CCc4ccccc4)cc3)nc2s1 do in these assays?
RXFP1 antag: -5; RXFP1 ag: 6%

What do the screens show for `CCc1ccc2nc(N(Cc3cccnc3)C(=O)c3cccs3)sc2c1`?
RXFP1 antag: 1; RXFP1 ag: 1%

What do the screens show for `Cc1ccc2c(=O)cc(C(=O)Nc3cccc(Cl)c3C)oc2c1C`?
RXFP1 antag: -7; RXFP1 ag: 14%

What do the screens show for `Cn1c(=O)cc(SCC(=O)NCCCN2CCOCC2)c2ccc(Cl)cc21`?
gsp antagonist: 6%; RXFP1 antag: 17; RXFP1 ag: 12%; gsp ag: 28µM*

How did CN(Cc1cccc(F)c1)CC(O)COCc1ccccc1Cl (stereo unspecified) do in these assays?
gsp antagonist: 11µM*; RXFP1 antag: -27; RXFP1 ag: 3%; gsp ag: 9%

Results for C[C@H](N)C(=O)N[C@@H](C)C(=O)NC1[C@H]2CN(c3nc4c(cc3F)c(=O)c(C(=O)O)cn4-c3ccc(F)cc3F)C[C@@H]12 (stereo partly specified) ?
RXFP1 antag: -5

What do the screens show for `C=CCOc1ccc(C2C(C(=O)c3ccco3)=C(O)C(=O)N2c2nnc(C)s2)cc1` (stereo unspecified)?
gsp antagonist: -10%; RXFP1 antag: -6; RXFP1 ag: 14µM*; gsp ag: 45%[15.4 µM]

How did Cc1ccc(S(=O)(=O)NCCC(=O)N2CCN(S(=O)(=O)c3cccc(F)c3)CC2)cc1C do in these assays?
gsp antagonist: -20%; RXFP1 antag: -67*; RXFP1 ag: 0%; gsp ag: 18%[15.4 µM]

How did Cc1c(C)c2c(c(C)c1O)CCC(C)(COc1ccc(CC3SC(=O)NC3=O)cc1)O2 (stereo unspecified) do in these assays?
RXFP1 antag: -75*

How did COc1ccc(NC(=O)Cn2c(=O)n(-c3ccc(C)c(C)c3)c(=O)c3c(C)c(C)sc32)cc1 do in these assays?
RXFP1 antag: 3; RXFP1 ag: 3%

How did O=C(O)CCNc1cc(N2CCN(C(=O)c3ccco3)CC2)c2noc3c2c1C(=O)c1ccccc1-3 do in these assays?
gsp antagonist: inconclusive; RXFP1 antag: -75*; RXFP1 ag: 2%; gsp ag: 11%[15.4 µM]

What do the screens show for `CCc1nn(C(C)C(=O)N2CCN(c3cccc(C(F)(F)F)c3)CC2)c(=O)c2cc3occc3n12` (stereo unspecified)?
RXFP1 ag: -3%

How did O=C(NC(=S)N1CCN(c2ccc(Cl)cc2[N+](=O)[O-])CC1)c1cccs1 do in these assays?
gsp antagonist: inconclusive; RXFP1 antag: -65*; RXFP1 ag: -1%; gsp ag: 32%

How did Cc1ccccc1S(=O)Cc1ccc(C(=O)N2CCN(c3cccc(C)c3C)CC2)o1 (stereo unspecified) do in these assays?
RXFP1 antag: -98*; RXFP1 ag: 6%

How did O=C(NC(Cc1c[nH]c2ccccc12)C(=O)Nc1ccc(OC(F)(F)F)cc1)c1cccs1 (stereo unspecified) do in these assays?
gsp antagonist: 4%; RXFP1 antag: -71*; RXFP1 ag: 0%; gsp ag: 0%[15.4 µM]

Results for CCc1cccc(NC(=O)CCCn2nc(C)c3c(C)n(-c4ccccc4)nc3c2=O)c1 ?
gsp antagonist: -13%; RXFP1 antag: -66*; RXFP1 ag: 0%; gsp ag: 13%

How did Nc1ccc(-c2cc3ccccc3oc2=O)cc1 do in these assays?
gsp antagonist: 7%; RXFP1 antag: 11; RXFP1 ag: 4%; gsp ag: -15%[15.4 µM]

Results for O=C(Cn1c(=O)n(Cc2ccc3c(c2)OCO3)c(=O)c2oc3ccccc3c21)Nc1ccccc1F ?
RXFP1 antag: 2; RXFP1 ag: 2%

How did CCCn1c2ccccc2c2nnc(SCC(=O)Nc3cccc(C(C)=O)c3)nc21 do in these assays?
RXFP1 antag: -20; RXFP1 ag: 13%

What do the screens show for `COc1ccc(C(=O)Nc2ccc(Nc3ccccc3)cc2)cc1[N+](=O)[O-]`?
gsp antagonist: 28µM*; RXFP1 antag: 3; RXFP1 ag: -1%; gsp ag: -11%

What do the screens show for `O=C(Nc1ccc(F)cc1Cl)c1cnc(N2CCOCC2)c2ccccc12`?
RXFP1 antag: -6; RXFP1 ag: 2%

How did COc1ccc(C2/C(=C(\O)c3ccc4c(c3)OCCO4)C(=O)C(=O)N2Cc2cccnc2)cc1OC (stereo unspecified) do in these assays?
gsp antagonist: 13%; RXFP1 antag: 4; RXFP1 ag: 19%; gsp ag: 24%

What do the screens show for `O=C(Nc1nc(-c2cccnc2)cs1)c1cccc([N+](=O)[O-])c1`?
gsp antagonist: 3%; RXFP1 antag: -14; RXFP1 ag: 0%; gsp ag: 10%[15.4 µM]

How did O=S(=O)(NCc1nc2cccnc2n1Cc1ccccc1)c1ccc2c(c1)CCCC2 do in these assays?
RXFP1 antag: -12; RXFP1 ag: -1%

Results for O=C(Nc1nc(-c2ccccc2)cs1)c1cccc([N+](=O)[O-])c1 ?
gsp antagonist: 50µM*; RXFP1 antag: -21; RXFP1 ag: 2%; gsp ag: 6%

What do the screens show for `O=C(CCS(=O)(=O)c1cccc2nsnc12)Nc1ccc(F)cc1`?
RXFP1 ag: -3%

What do the screens show for `COc1ccc(-c2csc(N(CCCN(C)C)C(=O)c3ccc(C(C)(C)C)cc3)n2)cc1`?
gsp antagonist: 5%; RXFP1 antag: -65*; RXFP1 ag: 0%; gsp ag: 0%[15.4 µM]

How did CCCS(=O)(=O)c1nc(S(=O)(=O)c2ccc(C)cc2)c(N2CCN(C)CC2)s1 do in these assays?
gsp antagonist: 5%; RXFP1 antag: 5; RXFP1 ag: inconclusive; gsp ag: 3.2µM*

Results for CO/N=C(\C(=O)O)c1csc(NC(=O)CCl)n1 ?
RXFP1 antag: 4

What do the screens show for `Cc1nn2c(C)c(C(=O)NC(C)(C)C)cnc2c1-c1ccc(F)cc1`?
RXFP1 antag: -14; RXFP1 ag: -2%

Results for Cc1cccc2[nH]c3c(N4CCC5(CC4)OCCO5)ncnc3c12 ?
gsp antagonist: -20%; RXFP1 antag: -7; RXFP1 ag: -1%; gsp ag: -17%

What do the screens show for `CCCc1cc(=O)[nH]c(SCc2nc(-c3ccc(OCC)cc3)no2)n1`?
RXFP1 antag: 10; RXFP1 ag: -4%

Screens deposited in PubChem by National Center for Advancing Translational Sciences (NCATS).
